# CCT chaperon mod: High-Throughput Screening for Modulators of Cytosolic Chaperonin Activity; purified chaperonin ATPase assay, HTRF ADP detection, 30 min; activity change, % (test concentration not listed), hits read low; hit rate 0.3% among 360,000; AID 651819, 2012; in the data active = activity change below about -30%; also: % is scaled to controls: 0 for no effect and ±100 for the full control effect
#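 TRiC (40 or 20 nM final, by batch activity) in 30 mM Tris pH 7.4, 100 mM KCl, 5 mM MgCl2, 1 mM DTT was treated with compound at 76 uM single dose, then 10 uM ATP, 30 min at 37 °C. ADP was read by HTRF Transcreener.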
# aSyn rescue: qHTS of alpha-syn Inhibitors. Yeast expressing alpha-synuclein, growth rescue, BacTiter-Glo, 24 h. Potency, µM (series often up to 46.1 µM), without a hit: top-dose growth rescue (activation), usual class: activators. hit rate 0.14% among 370,000. AID 652106, 2013; also: potency is read from the fitted curve at half-maximal effect; % of control where 0% means no effect; nearly all actives have a fitted effect of over 65% in size
#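 Galactose-induced alpha-syn yeast (OD600=0.02, raffinose-pregrown) + pinned cpd, 24 hr, 30 deg C; growth by BacTiter-Glo luminescence. Growth restoration scores as activation.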
# Mm-Cpn inhibitor: Inhibitors of TCP-1 ring complex (TRiC) of Methanococcus maripaludis (MmCpn): qHTS; purified Mm-Cpn ATPase, ADP Transcreener TR-FRET; Potency, µM (highest dose often 76.9 µM), for inactives: at the highest dose activity, negative = inhibition, hits mostly inhibitors; Chaperonin Mm-Cpn (Methanococcus maripaludis); hit rate 0.031% among 330,000; also: potency is read from the fitted curve at half-maximal effect; % is scaled to controls: 0 for no effect and ±100 for the full control effect; nearly all actives have a fitted effect of over 80% in size
#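 ATPase read-out: TR-FRET ADP immunoassay (anti-ADP Eu cryptate vs ADP-d2), ex 320 nm, em 590/665 nm; signal drops as ADP forms. Enzyme 25 nM, ATP 10 uM, 30 min at 37°C after 10 min compound preincubation.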
# TDP-43 yeast inh: qHTS of TDP-43 Inhibitors | TDP-43 expressing yeast growth rescue, BacTiter-Glo, 24 h | Potency, µM (series often up to 46.1 µM), inactives show at the highest dose growth rescue (activation), most hits filed as activators | hit rate 1.8% among 410,000 | AID 652104, 2013; also: potency is read from the fitted curve at half-maximal effect; % of control where 0% means no effect; nearly all actives have a fitted effect of over 50% in size
#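 Growth rescue of TDP-43-toxic yeast measured as ATP luminescence (BacTiter-Glo). Cells grown to mid-log in raffinose, induced in galactose at OD600=0.02, exposed to compound 24 hr at 30 deg C.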
# Abeta rescue: qHTS for compounds that reverse cellular toxicity of Amyloid beta (A-beta) peptide in yeast: Primary Screen. hit rate 0.063% among 410,000. Potency, µM (highest dose often 46.1 µM), hits mostly activators. yeast expressing A-beta42, growth rescue, OD600, 48 h; response scale: 0% DMSO, 100% iron-clioquinol control; also: potency is read from the fitted curve at half-maximal effect; nearly all actives have a fitted effect of over 55% in size
#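 Growth rescue measured by 600 nm absorbance after 48 h yeast culture at 30 C with compound. Values normalized between DMSO and an equimolar ferric chloride plus clioquinol control.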
# FUS suppressor: qHTS for Suppressors of FUS Proteinopathy: Primary screen using FUS-linked yeast assay; Potency, µM (highest dose often 76.6 µM), actives largely listed as activators; hit rate 0.24% among 390,000; S. cerevisiae FUS-expressing, growth rescue, OD600, 24 h;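 also: potency is read from the fitted curve at half-maximal effect; plate controls were DMSO vehicle for no effect and reference control for full effect; nearly all actives have a fitted effect of over 55% in size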
#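 Absorbance at 600 nm, taken 24hr after compound addition, measured rescue of FUS-yeast growth at 30C. Induction used 2% galactose with seeding at OD 0.005. Controls: CP55940 from 92uM final, DMSO only.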
# The depositor's hits bear a star; i = inactive; ? = inconclusive; nt = no result given; [ ] = another dose, or the depositor's remark. This is a sample that favours compounds with a hit; in the whole collection about 2.3% have one here. Unless noted, calls follow the shape of the dose curve; as a rule, active = well fitted curve in the direction sought with a large enough effect; inconclusive = small, poorly fitted or top-dose-only effect, or another doubt; inactive = no such curve, though single readings can be large; an effect the other way counts as inactive or inconclusive.
SMILES,CCT chaperon mod,aSyn rescue,Mm-Cpn inhibitor,TDP-43 yeast inh,Abeta rescue,FUS suppressor
O=C1C=C(C#Cc2ccccc2)C[C@@H](c2ccc(F)cc2)C1,-3,1%,nt,18µM*,i,i
CC(=O)c1ccccc1OC(=O)c1ccc([N+](=O)[O-])o1,-11,?,2%,10µM*,i,i
CC(C)C[C@H]1COc2cc(N3CCSCC3)ccc2S(=O)(=O)N1C,nt,nt,nt,nt,nt,i
Cc1nc(-c2ccc3c(c2)OCO3)cs1,1,0%,-2%,26%,i,i
O=C(COC(=O)c1nc(Cl)ccc1Cl)NCc1ccc(Cl)cc1Cl,0,14%,-2%,?,i,i
COc1cccc(C2=CC(=O)C[C@H](c3ccc4c(c3)OCO4)C2)c1OC,0,-2%,1%,13µM*,i,?
Cc1nc(N2CCOCC2)c2c(C)c(C(=O)Nc3ccccc3C(F)(F)F)sc2n1,1,8%,-7%,?,i,i
O=S(=O)(c1ccccc1F)N1CCC(Oc2ccc(-n3cnnn3)cc2)CC1,-1,24%,-6%,13µM*,?,i
O=C(C[n+]1ccccc1Br)c1ccc(F)cc1,nt,0%,nt,nt,nt,nt
Cc1ccc(SCCNC(=S)Nc2cc(C)ccc2C)cc1,-1,4%,0%,14µM*,?,i
CC(C)(C)C(=O)OC12CCCN(C1)/C(=C/c1ccccc1)C2 (stereo not given),nt,nt,nt,nt,nt,i
COc1ccc(-c2nc(C)c(CCNC(=O)c3ccco3)s2)cc1,nt,-10%,nt,16µM*,i,i
Cc1cc(C)n(Cc2ccc(C(=O)NN)o2)n1,-50*,4%,0%,17%,i,i
O=C(O)CC(CC(=O)O)c1ccc2c(c1)OCO2,nt,0%,nt,nt,nt,nt
COc1ccc(N2CCCN(CC(=O)Nc3ccccc3C)CC2)cc1,nt,nt,nt,nt,nt,i
C=CCN1[C@@H](CC(C)C)COc2cc(F)ccc2S1(=O)=O,nt,nt,nt,nt,nt,i
O=C1C2C3C=CC(C4CC34)C2C(=O)N1/N=C/c1ccc([N+](=O)[O-])o1 (stereo not given),-1,6%,0%,?,i,i
C=CCn1c(=S)[nH]c2ccccc2c1=O,1,5%,-1%,21%,i,i
Cc1cc(C)c2sc(N3CCN(C(=O)c4ccc(N(C)C)cc4)CC3)nc2c1,nt,nt,nt,?,i,i
O=C(c1ccc(O)cc1)c1ccc(Cl)cc1,-1,10%,1%,11µM*,i,i
COC(=O)[C@]12C[C@H](CC(=O)N3CCCC3)C(=O)N(Cc3ccco3)C1=C[C@H](C(C)(C)C)O[C@@H]2C,nt,nt,nt,nt,nt,i
Cn1cc(-c2ccc3c(c2)OCO3)c2ccccc21,-1,2%,nt,25µM*,i,i
Cc1ccc(NC(=O)c2cc(S(=O)(=O)N3CCC4(CC3)OCCO4)ccc2F)cc1Cl,nt,nt,nt,-4%,i,i
CCN(CC)c1ccc(C2Nc3ccccc3-c3cc(C)nn32)cc1 (stereo not given),nt,nt,nt,?,i,i
Cc1cccc(C(=O)O/N=C(\N)c2ccccn2)c1,-4,-24%,1%,13µM*,i,i
SMILES,CCT chaperon mod,aSyn rescue,Mm-Cpn inhibitor,TDP-43 yeast inh,Abeta rescue,FUS suppressor
CC(C)CN(CC(C)C)C(=O)CSc1nc2cccnc2n1C,nt,nt,nt,nt,nt,i
CCOC(=O)[C@]12CCCC=C1N(Cc1ccc(OC)cc1)C(=O)[C@@H]2CC(=O)NCC12CC3CC(CC(C3)C1)C2,nt,nt,nt,nt,nt,18µM*
O=[N+]([O-])c1cccnc1Sc1ccc(Br)cc1,-2,-3%,nt,13µM*,i,i
O=C(CCn1ccc2ccccc21)NC1CCCc2ccccc21 (stereo not given),1,9%,-7%,18µM*,i[9.22 µM],i
Cc1nc(-c2cccc(F)c2)sc1CCNC(=O)Cc1ccc(F)cc1,nt,nt,nt,?,i,i
Brc1ccc(Oc2nsnc2N2CCOCC2)cc1,-4,-6%,2%,11µM*,i,i
O=C1C=C(c2ccc(Oc3ccccc3)cc2)C[C@@H](c2ccc3c(c2)OCO3)C1,-4,-1%,-7%,14%,i,i
COc1c(F)c(F)c(C(=O)O)c(Nc2ccccc2)c1F,-78*,1%,0%,-7%,i,i
COc1ccc(Nc2nc(-c3sc(C)nc3C)cs2)cc1,-1,-16%,0%,20µM*,i,i
Cc1nn2c(=O)cc(COC(=O)c3c(F)cccc3Cl)nc2s1,-2,13%,-2%,35µM*,i,i
COC(=O)c1c(NC(=O)C2(C)Cc3ccccc3C(=O)O2)sc2c1CCCC2 (stereo not given),-2,16%,1%,-26%,i,4µM*
Cc1cc(=O)n(CC(=O)N2CCN(c3ccc(F)cc3)CC2)c2c1c(C)nn2C,nt,nt,nt,11µM*,i,i
Cc1c(C(=O)O)oc2c1-c1nn(Cc3ccccc3Cl)cc1CC2,nt,nt,nt,16µM*,i,i
COc1ccc(C2=CC(=O)CC(c3ccc(F)cc3)C2)cc1 (stereo not given),1,9%,nt,16µM*,i,i
Cc1ccc(Cn2c(C)c(C(=O)NCc3ccc4c(c3)OCO4)sc2=O)cc1,-8,-2%,nt,25µM*,?,i
Cc1[nH]nc2ncc(C(=O)c3ccccc3O)cc12,1,-6%,?,19%,i,13µM*
O=C1NC(c2cccs2)Nc2sc3c(c21)CCCC3 (stereo not given),-94*,6%,2%,9%,i,i
CC(NCCN(C)C)C1CCC2C3CCc4cc(O)ccc4C3CCC12C (stereo not given),1,-1%,nt,0.32µM*,i,nt
CN1CCN(C(=O)/C=C/c2ccc([N+](=O)[O-])o2)CC1,-3,0%,-2%,11%,i,i
CC12CCC(O)CC1=CCC1C2CCC2(C)C3=NN=CC3CC12 (stereo not given),-1,?,nt,16µM*,i,i
C=CCNc1nc(NC2CCN(C)CC2)c2cc(OC)c(OC)cc2n1,nt,0%,nt,nt,nt,nt
CC(=O)Nc1cccc(-c2csc(Nc3cc(C)ccn3)n2)c1,1,-20%,?,-3%,i,i
Cc1nc(C)c(-c2csc(Nc3ccc(N)cc3)n2)s1,-2,-13%,-12%,5%,i,i
Cc1ccc(S(=O)(=O)Nc2ccc3c(c2)OCCO3)cc1,1,10%,1%,11%[9.22 µM],i,i

# Bioassay records as filed in PubChem BioAssay.
